Shiga inhibitor: A qHTS for Small Molecule Inhibitors of Shiga Toxin. 290,000 compounds, 9.2% hits. inhibition, % at 38.7 µM. Vero cells, Shiga toxin protein synthesis inhibition reporter; in the data active = inhibition mostly above about 28%, no sharp cut-off; inactive = mostly below about 43%; note: 0% is about no effect
Giardia FBPA inh: qHTS Assay for Inhibitors of Fructose-1,6-bisphosphate Aldolase from Giardia Lamblia. purified Giardia FBPA. Potency, µM (doses to about 59.6 µM), without a hit: at the highest dose activity, negative = inhibition, actives largely listed as inhibitors. 290,000 compounds, 0.71% hits; note: potency is the fitted concentration of half-maximal effect; % is set by controls: 0 for no effect and ±100 for the full control effect; nearly all actives have a fitted effect of over 55% in size
Target sequence (A8B2U2 whole entry, looked up): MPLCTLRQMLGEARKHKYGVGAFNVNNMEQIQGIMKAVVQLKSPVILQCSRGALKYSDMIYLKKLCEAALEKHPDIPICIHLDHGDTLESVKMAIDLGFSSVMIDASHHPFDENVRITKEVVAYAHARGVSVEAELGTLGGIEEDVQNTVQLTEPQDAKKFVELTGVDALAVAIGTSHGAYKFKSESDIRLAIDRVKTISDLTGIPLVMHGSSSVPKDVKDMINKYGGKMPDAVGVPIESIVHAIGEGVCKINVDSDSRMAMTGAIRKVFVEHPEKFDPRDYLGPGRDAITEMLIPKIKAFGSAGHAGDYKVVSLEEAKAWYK
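40 nM FBPA preincubated 10 min at RT with compound (up to 57.5 uM final), then substrate plus GAPDH/TPI/NAD/arsenate coupling and diaphorase/resazurin added. Fluorescence read after 20 min at RT, 525/598 nm.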
CHX counter: Cycloheximide Counterscreen for Small Molecule Inhibitors of Shiga Toxin; cell reporter, cycloheximide protein synthesis inhibition counterscreen; max response, %; 300,000 compounds, 12% hits; AID 2314, 2010; in the data active = max response mostly above about 13%, no sharp cut-off; inactive = mostly below about 14%; note: read at 38.3 µM for the half of the compounds with a filed dose; 0% is about no effect
LmPK inhibitor: qHTS Assay for Inhibitors of Leishmania Mexicana Pyruvate Kinase (LmPK); Q27686; purified LmPK, Kinase-Glo ATP luminescence, 1 h; 290,000 compounds, 0.37% hits; Potency, µM (titrated, usually from 57.5 µM), for inactives: at the top dose activity change, negative = inhibition, actives largely listed as inhibitors; note: potency is the fitted concentration of half-maximal effect; % is set by controls: 0 for no effect and ±100 for the full control effect
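Purified LmPK (0.1 nM) with 0.5 mM PEP and 0.1 mM ADP in imidazole buffer pH 7.2 with MgCl2/KCl, 1 h at room temperature. ATP formed was read by luciferase luminescence and normalized to no-enzyme and uninhibited controls.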
NS1 function inh: qHTS Assay for Inhibitors of Influenza NS1 Protein Function | 270,000 compounds, 0.4% hits | AID 2326, 2010 | Potency, µM (doses to about 46.1 µM), inactives show top-dose activity, positive = more growth; calls by dose curve; note: potency is the fitted concentration of half-maximal effect; actives are rising curves; nearly all actives have a fitted effect of over 50% in size
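In this qHTS, NS1 from influenza A is expressed in budding yeast, where it slows growth. Cells are switched from glucose to 2% galactose medium (pH 6.0, -URA), treated with compound, and growth recovery is read at OD600.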
Starred values were filed as active, the others as inactive; [ ] = remark or other dose. Hits are enriched below; roughly 14% of the tested compounds scored in any of these assays. Unless noted, calls come from the whole dose curve; as a rule, active = well fitted curve in the direction sought with a large enough effect; inconclusive = small, poorly fitted or top-dose-only effect, or another doubt; inactive = no such curve, though single readings can be large; an effect the other way counts as inactive or inconclusive.

Cc1nc(-c2ccc(-c3ccon3)s2)no1 was read as Shiga inhibitor 53.2*, Giardia FBPA inh 4.8%, CHX counter 21.0*, LmPK inhibitor -1.4% and NS1 function inh -7.4%.
`O=C(O)CC(c1ccc(Br)cc1)N1Cc2ccccc2C1=O` (centres undefined) gave Shiga inhibitor -3.5, Giardia FBPA inh 6.3%, CHX counter -3.5, LmPK inhibitor -1.8% and NS1 function inh -0.9%.
O=C1C2C3C=CC(CC3)C2C(=O)N1c1ccc(Cl)cc1 (centres undefined) was read as Giardia FBPA inh 8.9%, CHX counter -1.5, LmPK inhibitor -2.9% and NS1 function inh 22.2%.
For c1ccc(Oc2ccc(-c3ccn[nH]3)cc2)cc1 the results were Shiga inhibitor 69.0*, Giardia FBPA inh -4.7%, CHX counter 36.6*, LmPK inhibitor 6.1% and NS1 function inh -58.6%.
COc1ccccc1Nc1nc(N)nc(CSc2nnc(C)s2)n1 was read as Shiga inhibitor 11.4, Giardia FBPA inh 13.4%, CHX counter 1.0, LmPK inhibitor 2.5% and NS1 function inh -12.2%.
Screening NC(=O)c1ccsc1NC(=O)c1ccc(S(=O)(=O)N2CCCC2)cc1 returned Shiga inhibitor 139.2*, Giardia FBPA inh 0.5%, CHX counter 33.2* and LmPK inhibitor 0.6%[11.5 µM].
Screening O=c1[nH]c2ccccc2nc1/C=C/c1ccc(F)cc1 returned Shiga inhibitor 73.2*, Giardia FBPA inh -6.6%, CHX counter 37.3*, LmPK inhibitor -17.0% and NS1 function inh inconclusive.
`NC(=O)c1ccsc1NC(=O)c1ccc(S(=O)(=O)N2CCCCC2)cc1` gave Shiga inhibitor 65.5*, Giardia FBPA inh 1.0%, CHX counter 46.0*, LmPK inhibitor -2.2% and NS1 function inh 10.2%.
`O=C(N/N=C/c1cc([N+](=O)[O-])ccc1O)c1ccncc1` gave Shiga inhibitor -5.6, Giardia FBPA inh 14.4%, CHX counter -2.3, LmPK inhibitor -9.5% and NS1 function inh -10.8%.
Cc1ccc(Nc2nc(N)nc(CSc3nncn3C)n2)cc1 was read as Shiga inhibitor 63.7*, Giardia FBPA inh -1.2%, CHX counter 27.9*, LmPK inhibitor -5.0% and NS1 function inh 13.4%.
C=CCN(CC=C)C(=S)Nc1ccc2nsnc2c1 was read as Shiga inhibitor 59.6*, Giardia FBPA inh 9.98µM*, CHX counter 26.0* and LmPK inhibitor -6.4%.
COc1cccc(-c2nn(-c3ccccc3)cc2CO)c1 was read as Shiga inhibitor 60.5*, Giardia FBPA inh 1.9%, CHX counter 33.0*, LmPK inhibitor -1.2% and NS1 function inh -42.7%.
Cc1ccc(-c2nn(-c3ccccc3)cc2/C=C/C(=O)O)o1 was read as Shiga inhibitor 32.7, Giardia FBPA inh -11.5%, CHX counter 13.9*, LmPK inhibitor 0.6% and NS1 function inh 16.5%.
For CSc1ncc(C(=O)Nc2cc(C)ccc2C)c(C)n1 the results were Shiga inhibitor -5.4, Giardia FBPA inh -9.2%, CHX counter -3.2, LmPK inhibitor 4.4% and NS1 function inh 5.7%.
O=C(NNC(=O)c1ccccc1O)c1ccco1 was read as Shiga inhibitor 96.9*, Giardia FBPA inh -7.4%, CHX counter 26.7* and LmPK inhibitor 4.7%[11.5 µM].
`Cc1onc(-c2cccc(Cl)c2Cl)c1C(=O)O/N=C(\N)c1ccc([N+](=O)[O-])o1` gave Shiga inhibitor 32.2, Giardia FBPA inh -6.1%, CHX counter 9.1*, LmPK inhibitor 7.5% and NS1 function inh -3.4%.
For COc1ccc(SCC(=O)c2cc(C)c(OC(=S)N(C)C)c(C)c2)cc1 the results were Shiga inhibitor 66.8, Giardia FBPA inh -3.6%, CHX counter 48.0*, LmPK inhibitor 5.8% and NS1 function inh -8.5%.
For COCCn1c(=O)[nH]c(=O)c2c1nc(-c1ccc(-c3ccc(Cl)cc3[N+](=O)[O-])o1)n2Cc1ccccc1 the results were Shiga inhibitor -3.2, Giardia FBPA inh inconclusive, CHX counter -1.9, LmPK inhibitor -1.5% and NS1 function inh 20.8%.
O=C(c1ccc(F)cc1F)N1CCCC(c2nc(-c3ccc(F)cc3)no2)C1 (centres undefined) was read as Shiga inhibitor 14.4, Giardia FBPA inh -7.7%, CHX counter 16.9*, LmPK inhibitor -7.2% and NS1 function inh -17.1%.
CC1CCN(C(=O)CCCC(=O)N2CCC(C)CC2)CC1 was read as Shiga inhibitor 23.9*, CHX counter 19.0, LmPK inhibitor -11.5% and NS1 function inh 5.4%.
For Cc1ccc(NC(=S)NC(=O)c2ccccc2)cc1NC(=S)NC(=O)c1ccccc1 the results were Shiga inhibitor 54.0*, Giardia FBPA inh inconclusive, CHX counter 24.2*, LmPK inhibitor 2.8% and NS1 function inh 3.8%.
O=C(Cn1c(CCCO)nc2ccccc21)Nc1ccccc1-c1ccccc1 was read as Shiga inhibitor -4.8, Giardia FBPA inh 3.9%, CHX counter -1.4, LmPK inhibitor 8.2% and NS1 function inh 4.9%.
Screening Cc1ccc(NC(=O)C(C)N2CCc3ccccc3C2)cc1 (centres undefined) returned Shiga inhibitor 5.1, CHX counter -2.4, LmPK inhibitor 0.5% and NS1 function inh 0.6%.
`COc1cc(C2Nc3ccc4ncccc4c3C3=C2C(=O)CCC3)cc(OC)c1O` (centres undefined) gave Shiga inhibitor -8.9, Giardia FBPA inh inconclusive, CHX counter -1.3, LmPK inhibitor 9.4% and NS1 function inh -0.9%.
`COC(=O)C1=C(C(=O)OC)[C@@H]2N(Cc3ccccc3)c3ccccc3[C@@]23C[C@@H](C(=O)OC)N(S(=O)(=O)c2ccc(C#N)cc2)C3=N1` gave Giardia FBPA inh 4.0%[12.9 µM] and LmPK inhibitor 3.6%[11.5 µM].
COC(=O)c1ccc(C(=O)NN)cc1 was read as Shiga inhibitor 29.2, Giardia FBPA inh 1.7%, CHX counter 13.2, LmPK inhibitor -0.8% and NS1 function inh 7.1%.
Screening COc1ccccc1NC(=O)c1csc2c1CCC(C)C2 (centres undefined) returned Shiga inhibitor 66.9*, Giardia FBPA inh -1.9%, CHX counter 50.9*, LmPK inhibitor 0.6% and NS1 function inh -1.6%.
Screening Cc1sc(NC(=O)CCl)c(C(=O)c2ccccc2)c1C returned Shiga inhibitor -7.5, Giardia FBPA inh 9.0%, CHX counter 11.7*, LmPK inhibitor 5.9% and NS1 function inh -35.9%.
For O=C(O)c1ccccc1OCc1nc2ccccc2s1 the results were Shiga inhibitor 110.3*, Giardia FBPA inh -6.4%, CHX counter 64.5*, LmPK inhibitor -24.2% and NS1 function inh 3.1%.
S=C(Nc1ccc2c(c1)OCO2)Nc1ccc2c(c1)OCO2 was read as Shiga inhibitor 66.3*, Giardia FBPA inh -27.2%, CHX counter 54.5*, LmPK inhibitor -3.2% and NS1 function inh 17.9%.
For Cc1ccc2nc(-c3ccc(NC(=O)CCS(=O)(=O)c4ccccc4)cc3)sc2c1 the results were Shiga inhibitor 64.9*, Giardia FBPA inh 1.9%, CHX counter 47.0*, LmPK inhibitor 1.3% and NS1 function inh -6.4%.
COc1ccc(SC[C@H](CC(C)C)N2CCN(CCc3ccccc3)CCC2=O)cc1 was read as Shiga inhibitor 43.9*, Giardia FBPA inh -6.3%, CHX counter 12.7*, LmPK inhibitor 0.1% and NS1 function inh -9.8%.
For c1nc(NC2CCCCC2)c2[nH]cnc2n1 the results were Shiga inhibitor 3.0, Giardia FBPA inh -19.7%, CHX counter 2.7, LmPK inhibitor 1.1% and NS1 function inh 0.7%.
Screening O=C(COC(=O)c1n[nH]c2ccccc12)c1cc(F)ccc1F returned Shiga inhibitor 44.0*, Giardia FBPA inh -6.3%, CHX counter 30.4* and LmPK inhibitor 1.4%.

Source: PubChem BioAssay (National Center for Advancing Translational Sciences (NCATS))
